IL-1B inflam inh: qHTS for Inhibitors of Inflammasome Signaling: IL-1-beta AlphaLISA Primary Screen | THP-1 LPS/ATP IL-1B secretion, AlphaLISA, 16 h; hits give low values | 360,000 tested, 4.7% active | activity change, % at 57.5 µM; in the data active = activity change below about -50%; inconclusive = mostly about -30% to -49%
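THP-1 cells pretreated 1 hr with compounds (up to 57.5 uM final), then stimulated with LPS (250 ng/mL final) plus ATP (1.25 mM final); secreted IL-1B measured by AlphaLISA after 16 hr, decreased signal indicating inhibition.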
DT40 TDP1 CPT: qHTS for Inhibitors of human tyrosyl-DNA phosphodiesterase 1 (TDP1): qHTS in cells in presence of CPT; chicken DT40 Tdp1-/-;hTDP1 cells + 20 nM CPT, ATP luminescence, 48 h; Potency, µM (doses to about 46.2 µM), hits mostly inhibitors; 420,000 tested, 12% active; also: nearly all actives have a fitted effect of over 55% in size
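Cell growth measured by CellTiter-Glo luminescence after a minimum 48 h, 37 C compound exposure with 20 nM CPT in Tdp1-knockout DT40 cells stably expressing hTDP1, seeded 400/well; qHTS titration format.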
DT40 TDP1 no CPT: qHTS for Inhibitors of human tyrosyl-DNA phosphodiesterase 1 (TDP1): qHTS in cells in absence of CPT; 420,000 tested, 15% active; Potency, µM (titrated, usually from 46.2 µM), hits mostly inhibitors; DT40 Tdp1-/- hTDP1 cells, no CPT, ATP luminescence, 48 h; AID 686978, 2013; also: nearly all actives have a fitted effect of over 55% in size
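No-CPT arm: Tdp1-/-;hTDP1 DT40 cells (400/well) plus compounds, incubated ≥48 hr at 37 °C. Readout CellTiter-Glo luminescence.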
HT1080 IDH1KD tx: qHTS for induction of synthetic lethality in tumor cells producing 2HG: qHTS for the HT-1080-IDH1KD cell line. Potency, µM (doses to about 46.1 µM), actives largely listed as cytotoxic. HT-1080 IDH1 knockdown viability, ATP luminescence, 48 h. 360,000 tested, 2% active
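CellTiter-Glo luminescence after 48 h compound exposure at 37 degrees C of IDH1-knockdown HT-1080 cells in 5% FBS RPMI. %Activity scaled between DMSO wells and cell-free media wells, with curves fitted and assigned curve classes.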
ELG1 repair inh: qHTS screen for small molecules that inhibit ELG1-dependent DNA repair in human embryonic kidney (HEK293T) cells expressing luciferase-tagged ELG1; HEK293T ELG1-luciferase reporter, luminescence, 16 h; DNA damage induced by 5-fluorouridine; Potency, µM (doses to about 46.1 µM), most hits filed as inhibitors; 330,000 tested, 2.3% active; AID 504467, 2011; also: nearly all actives have a fitted effect of over 55% in size
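Luminescence from the luciferase reporter, measured 30 min after ONE-Glo reagent at room temperature, was the read-out. Beforehand, 2,000 cells per well were exposed for 16 hr at 37 °C to 5-fluorouridine together with compound or vehicle.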
HT1080NT lethal: qHTS for induction of synthetic lethality in tumor cells producing 2HG: qHTS for the HT-1080-NT fibrosarcoma cell line; HT-1080-NT fibrosarcoma viability, CellTiter-Glo ATP luminescence, 48 h; Potency, µM (series often up to 46.1 µM), actives largely listed as cytotoxic; 360,000 tested, 1.6% active; AID 686970, 2013;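 also: NT is the 2HG producing partner of a matched IDH1 knockdown line; nearly all actives have a fitted effect of over 55% in size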
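Fibrosarcoma NT cells, 750 per well in 5% FBS RPMI, were exposed to compound for 48 hours. Viability: CellTiter-Glo luminescence.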
A number is an active result; n = inactive; u = inconclusive; x = no result shown; [ ] = dose if it differs, or a comment. The list is not random: actives were taken first. Their share in the collection is about 19%. Unless noted, calls follow the shape of the dose curve; as a rule, active = well fitted curve in the direction sought with a large enough effect; inconclusive = small, poorly fitted or top-dose-only effect, or another doubt; inactive = no such curve, though single readings can be large; an effect the other way counts as inactive or inconclusive.

SMILES	IL-1B inflam inh	DT40 TDP1 CPT	DT40 TDP1 no CPT	HT1080 IDH1KD tx	ELG1 repair inh	HT1080NT lethal
CN(C)CCN1CCN(C2CN(Cc3ccc([N+](=O)[O-])cc3)S(=O)(=O)C2)CC1 (stereo not given)	n	n	n	n	x	n
COc1cccc(Oc2nccc(N(C)C)c2C#N)c1	n	n	n	n	u	n
CCc1cccc(C)c1NC(=O)Cn1cnc2c1c(=O)n(C)c(=O)n2C	x	u	n	x	x	x
Cc1nc(NC(C)c2ccccc2)c2oc3ccccc3c2n1 (stereo not given)	n	21µM	10µM	u	u	n
CSCC[C@H](NC(=O)c1cccs1)C(=O)N1CCC2(CC1)NCCc1[nH]cnc12	-85	n	n	n	n	n
Cc1noc(C)c1COc1ccccc1C(=O)N1CCN(S(=O)(=O)c2ccccc2F)CC1	n	u	n	n	u	n
Cc1cc(C)c(C#N)c(SCS(=O)Cc2ccccc2)n1 (stereo not given)	n	n	n	u	n	n
COc1cc(OC)c(NC(=O)N2CCOCC2)cc1Cl	n	n	n	n	n	n
CN(Cc1ccccc1)S(=O)(=O)c1ccc(Cl)c(C(=O)NCCCN2CCCC2=O)c1	n	u	16µM	n	x	n
O=c1[nH][nH]c2c1[C@H](CCc1cccc(Cl)c1)O[C@H](CCc1ccccc1)C2	n	u	18µM	n	x	n
CC1CCCN(c2ccc(C(=O)Nc3cccnc3)cc2[N+](=O)[O-])C1 (stereo not given)	u	16µM	u	u	15µM	u
COc1ccc(N(CC(=O)N2CCOCC2)S(C)(=O)=O)cc1	n	n	n	n	n	n
CC1Cc2cc(S(=O)(=O)N3CCN(c4ccccc4F)CC3)ccc2N1C(=O)C1CC1 (stereo not given)	n	u	23.1µM	n	n	n
Cc1cc(C)nc(NC(N)=NCCc2c[nH]c3ccccc23)n1	-95	21µM	9.2µM	u	u	n
COc1ccc(-n2c(SCC#N)nc3ccccc3c2=O)cc1	n	n	u	n	n	n
CSC[C@H]1CN(Cc2ccccc2)C(=O)[C@@H]1CC(=O)Nc1ccc(Br)cc1	n	n	n	n	x	n
COc1cc(/C=N/NC(=O)c2ccc3c(c2)OCO3)ccc1O	n	n	n	n	u	n
Cc1nn(C(C)C(=O)O)c(=O)c2c1sc1ccccc12 (stereo not given)	n	n	n	n	u	n
N/C(=N\OC(=O)c1ccc2ccccc2c1)c1ccccn1	n	u	u	u	u	u
CCOC(=O)C1(CCOc2ccccc2)CCN(C(=O)c2ccc(-n3cccn3)cc2)CC1	n	u	20.6µM	u	u	n
CCOc1ccccc1OCC(=O)NCCc1ccc(S(N)(=O)=O)cc1	n	n	n	n	n	n
O=C(c1ccc2c(c1)OCO2)C1CCCN(Cc2ccc3cccc(F)c3n2)C1 (stereo not given)	n	u	21µM	n	n	n
COc1ccccc1[C@@]1(C)ON(c2ccccc2C(F)(F)F)C1=O	-94	u	u	n	18µM	n
CN(C)c1ccc(C=C2C=C(c3ccccc3)OC2=O)cc1	n	18µM	10µM	n	x	n
CCOc1cc(C(=O)Nc2ccc(NC(C)=O)cc2)ccc1OCC(=O)N1CCCCC1	n	n	u	n	n	n
SMILES	IL-1B inflam inh	DT40 TDP1 CPT	DT40 TDP1 no CPT	HT1080 IDH1KD tx	ELG1 repair inh	HT1080NT lethal
COc1ccc(Cn2ccc3nc(C)c(C(=O)Nc4ccc(F)cc4)cc3c2=O)cc1	x	n	n	x	x	x
Cn1sc2ccccc2c1=O	-100	2.3µM	1.6µM	u	x	u
COc1ccccc1NC(=O)C1=C(C)Nc2nc(-c3cccnc3)nn2C1c1ccccn1 (stereo not given)	n	u	n	n	x	n
CC(C)N(CCO)Cc1nc(N2CCOCC2)c2cc(Cl)ccc2n1	x	u	20.6µM	x	x	x
O=C(Nc1cc(Oc2ccc(Cl)cc2)cc([N+](=O)[O-])c1)c1ccco1	n	u	16µM	u	n	u
O=C(NCc1ccccc1)C(c1ccc(-c2ccccc2)cc1)N1CCN(C(=O)C2CCCO2)CC1 (stereo not given)	n	u	u	u	x	n
O=C(C[C@H]1C[C@H](C(=O)N2CCOCC2)[C@@]2(CCC3CCCC3)c3[nH]c4ccc(Cl)cc4c3CCN2C1=O)NCC12CC3CC(CC(C3)C1)C2	n	16µM	21µM	n	u	n
COCCNC(=O)c1cccc(OC2CCN(Cc3cccc(SC)c3)CC2)c1	u	u	16µM	n	u	n
CCN(CC)Cc1c(O)ccc2c(=O)c(-c3ccc(Cl)cc3)coc12	n	u	n	n	n	n
CC1C(=O)N(Cc2cn(Cc3ccco3)nn2)CCS(=O)(=O)N1Cc1ccc(-c2ccc(F)cc2)cc1 (stereo not given)	n	u	u	n	x	n
CC(Cc1ccco1)NC(=O)c1ccc(C(F)(F)F)cc1 (stereo not given)	u	n	n	n	u	n
CCn1nc(C)c(CCN(C)C(=O)Nc2cccc(Cl)c2C)c1C	x	n	u	x	x	x
O=C(CSC1=NCCS1)N1CCN(c2ccc(Cl)cc2)CC1	-77	u	u	u	n	n
COC(=O)c1cc(-c2c(C)oc3cc(OC)ccc3c2=O)c(C)o1	n	12µM	18µM	n	n	n
CCN1CCN(C(=O)c2cc(COc3ccc(F)cc3F)on2)[C@@H](C)C1=O	n	n	16.4µM	n	u	n
COCCN1C(=O)c2ccccc2C(C(=O)NCc2ccco2)C1c1c[nH]c2ccccc12 (stereo not given)	n	n	n	n	n	n
Cc1ccccc1NC(=O)c1cc(C(=O)c2cc(Cl)ccc2O)cn(-c2ccccc2C)c1=O	n	13µM	23.1µM	u	20.6µM	u
CCCCN(CC)S(=O)(=O)c1ccc(C(=O)Nc2nnc(COC)o2)cc1	n	u	u	u	n	u
COc1ccc(C)cc1NC(=O)C(C)N(c1ccc(C)cc1)S(C)(=O)=O (stereo not given)	n	n	u	n	n	n
CC1CCCCN1S(=O)(=O)c1ccc(C(=O)Nc2sc3c(c2C(N)=O)CC(C)(C)NC3(C)C)cc1 (stereo not given)	x	26µM	u	x	x	x
CCCCn1c(CCNC(=O)CCC)nc2ccccc21	n	n	u	n	n	n
COc1ccc2nc(C)cc(Sc3nc4ccccc4s3)c2c1	-99	9.2µM	9.2µM	23µM	5.2µM	10µM
C[C@H](CO)N1C[C@H](C)[C@@H](CN(C)C(=O)Nc2ccc3c(c2)OCO3)Oc2ccc(NC(=O)CCC(F)(F)F)cc2C1=O	n	n	n	n	n	n

Source: PubChem BioAssay
